Among the data in PubChem BioAssay AID463173 (ICCB-Longwood Screening Facility, Harvard Medical School, 2010) are survival values, retold here.

Out of some 52,000 compounds screened, about 4,300 (8.3%) were called active. What follows is part of a selection rich in actives, with near analogues and random picks from the rest. Values without a mark were called inactive. Cut-off read from the data, not from the text of the source: active = survival mostly below about 52% (no sharp cut-off); inactive = mostly above about 56%.

In the assay the test system is DeltatarO mutant. Nature of the assay: growth inhibition of S. aureus wild type versus tarO mutant, primary screen, teichoic acid synthesis inhibitors, RN4220, OD600 (AID 463173). Particulars: OD600, 18 h, stronger effect = lower value, screened at 18.75 µg/mL (by protocol).
As for `Cc1ccc(C=N/C(=N\NC(=O)c2ccccc2)c2ccccc2)o1`, the survival is 94%.

As for `COC(=O)c1ccccc1NC(=O)CCCn1c(C)c2cnn(-c3ccccc3)c(=O)c2c1C`, the survival was 90%.

In the case of `Cc1cc(SCCN2CCOCC2)nc2ccccc12`, the survival is 68%.

As for `Cc1ccc(S(=O)(=O)CCSc2nc(C)cc(C)c2C#N)cc1`, the survival is 53%.

For the compound `Cc1ccc(O)c(NC(=O)CCS(=O)(=O)c2nc(-c3cccs3)cc(C(F)(F)F)n2)c1`, the survival was 51%.

On to `Cc1ccccc1NC(=O)CSc1cn(CC(=O)N(C(C)C)C(C)C)c2ccccc12`, for which the survival is 54%.

Regarding `COc1ccc(-c2cc(C(F)(F)F)n3nc(C(=O)NCC45CC6CC(CC(C6)C4)C5)cc3n2)cc1OC`, the survival was 137%.

For the compound `CCOc1ccc(CCNC(=O)c2cc3c(-c4ccccc4F)nn(C)c3s2)cc1OCC`, the survival is 67%.

Regarding `CCc1ccc(NC(=O)Cn2c(=O)n(CCCCC(=O)NCc3ccc4c(c3)OCO4)c(=O)c3ccccc32)cc1`, the survival is 87%.

`COc1ccc(Cn2c(CCC(=O)NCc3ccc(Cl)cc3)nc3cccnc32)cc1`: the survival was 112%.

With `CCOc1ccc(NC(=O)C2CCCN(c3nn4cc(-c5ccc(OC)cc5)nc4s3)C2)cc1` (centres undefined), the survival is 113%.

`Cc1cccc(NC(=O)C2CCCN(S(=O)(=O)c3ccc4c(c3)oc(=O)n4C)C2)c1C` (centres undefined): the survival was 83%.

With `CCOc1ccccc1C1CC(=O)Nc2c1c(=O)n(C)c1ncnn21` (centres undefined), the survival was 164%.

As for `COc1cccc(-c2cc(C(F)(F)F)nc(NCCc3ccc(OC)c(OC)c3)n2)c1`, the survival was 4% (active).

Take `O=C(NCCc1ccc(Cl)cc1)c1cc(-c2ccc(Cl)cc2)n[nH]1`: the survival is 68%.

`O=C(Nc1ccc(F)c(Cl)c1)C1CCCN(c2ncnc3onc(-c4ccc(F)cc4)c23)C1` (centres undefined): the survival is 78%.

`COC(=O)c1ccc(Oc2nc3c(c(=O)n(C)c(=O)n3C)n2C(C)C)cc1`: the survival is 85%.

Turning to `CCc1ccccc1NC(=O)c1cc2sc(Cl)cc2n1CC`, the survival is 77%.

Consider `Cc1ccc(-n2ccn(CC(=O)c3ccc(F)cc3)c(=O)c2=O)cc1C`, for which the survival is 69%.

Regarding `O=C(Cc1ccc(F)cc1)Nc1nnc2n1CCS2`, the survival is 52% (active).

For the compound `O=C(CCCc1nc(-c2ccc(Cl)cc2)no1)NCc1ccco1`, the survival is 54%.

In the case of `Cc1ccc(CNC(=O)c2nc(-c3ccc(Cl)cc3)n3c2CCCCC3)cc1`, the survival was 89%.

Turning to `CN(C)c1ccc(CNC(=O)CCn2c(=O)c3cccn3c3ccc(F)cc32)cc1`, the survival is 57%.

As to `COc1cc(OC)c(NC(=O)Cn2cnc3nc4c(cc3c2=O)CCCC4)cc1Cl`, the survival was -5% (active).

In the case of `CCc1ccc(Nc2nc3ccccc3c3nnc(C)n23)cc1`, the survival is 92%.

Take `CCOc1ccc(CCNCc2c(C(=O)O)c(C)n(Cc3ccccc3F)c2C)cc1`: the survival was 82%.

As for `Cc1ccc(N2CC(NC(=O)/C=C\c3ccc4c(c3)OCO4)CC2=O)cc1` (centres undefined), the survival is 91%.

On to `COc1ccc(-c2cc(C(F)(F)F)n3nc(C(=O)O)c(Cl)c3n2)cc1OC`, for which the survival is 70%.

In the case of `COc1ccccc1OCc1nc(-c2cccc(C)c2)no1`, the survival is -3% (active).

With `O=C(NCc1ccc(Cl)cc1)c1cc2c(s1)-c1ccccc1SC2`, the survival was 58%.

For the compound `CCN1C(=O)c2ccccc2Sc2ccc(NC(=O)COc3ccc(Cl)cc3)cc21`, the survival is 91%.

In the case of `CCOC(=O)c1c(NC(=O)c2noc3c2CC(C(C)(C)C)CC3)sc2c1CCCC2` (centres undefined), the survival is 66%.

Turning to `CCCCN(CCCC)CC(O)Cn1cc(/C=C/C(=O)c2ccccc2)c2ccccc21` (centres undefined), the survival is 5% (active).

`Cc1ccc(S(=O)(=O)c2nc(-c3ccc(F)cc3)oc2SCC(=O)c2ccccc2)cc1`: the survival was 47% (active).

For `CCCn1c2ccccc2c2cnn(CC(=O)NCC3CCN(Cc4ccc(C)cc4)CC3)c(=O)c21`, the survival is 17% (active).

Turning to `Cc1c(C(=O)Nc2ccc(F)c(F)c2)oc2ccc(S(=O)(=O)N3CCCCC3)cc12`, the survival was 52% (active).

Take `CCN(CC)CCNC(=O)c1sc2nc3n(c(=O)c2c1C)CCCCC3`: the survival is 53%.

With `CN1CCN(C(c2cccc(Br)c2)c2sc3nc(-c4ccco4)nn3c2O)CC1` (centres undefined), the survival was 70%.

`COc1ccc(-n2ccnc(NCc3ccc(Cl)cc3)c2=O)cc1`: the survival was 8% (active).

For the compound `C=CCC1N(c2ccccc2)C(=O)C2C(C(=O)O)C3C=CC21O3` (centres undefined), the survival is 103%.

As for `CCCCSCCCNC(=O)CN1C(=O)c2cccnc2Oc2ccc(Cl)cc21`, the survival was 94%.

In the case of `Nc1nnc(CCc2ccccc2)s1`, the survival is 80%.

Take `O=C(NCCc1ccccc1)C1CCN(Cc2cc3ccccc3n2Cc2ccccc2)CC1`: the survival is 79%.

For the compound `Brc1ccc(-c2cc3c(N4CCN(c5ccccc5)CC4)nccn3n2)cc1`, the survival was 194%.

As for `Cc1ccc(-n2ncc3c(NCCCc4ccccc4)ncnc32)cc1`, the survival was 89%.

For the compound `CCCN(CCC)C(=O)c1nn(C)c2c1CSc1ccc(C)cc1-2`, the survival was 92%.

With `COCCCNC(=O)CSc1nc2nc(C)c(Cc3ccccc3Cl)c(C)n2n1`, the survival is 61%.

Regarding `O=C(Nc1nnc(S(=O)(=O)N2CCCc3ccccc32)s1)c1ccccc1Br`, the survival was 17% (active).

Consider `COc1ccc(-c2cc(C(=O)N3CCN(c4ccc(F)cc4)CC3)no2)cc1OC`, for which the survival was 57%.

For the compound `COc1ccccc1C(=O)Nc1ccc(NC(=O)c2cccs2)cc1`, the survival is 51%.

As for `Cn1c(=O)c2c(nc(N3CCOCC3)n2Cc2cccc(Br)c2)n(C)c1=O`, the survival is 80%.

On to `CCOc1ccc(C(=O)Nc2c(C(=O)Nc3ccccc3OC)oc3ccccc23)cc1OCC`, for which the survival was 65%.

Regarding `O=C(CN1CCC(n2nnc3cc(C(F)(F)F)ccc32)CC1)Nc1ccc(N2CCCC2)cc1`, the survival was 86%.

Turning to `COc1cc(OC)c(C2C=C(c3ccc(C)cc3)Nc3c(C(=O)Nc4ccccc4)cnn32)cc1OC` (centres undefined), the survival is 48%.

With `Cc1cc(C)c2nc(NC(=O)c3ccc(S(=O)(=O)N4CCc5ccccc54)cc3)sc2c1`, the survival was 83%.

In the case of `N#C/C(=C\c1ccc(-c2cc(Cl)ccc2Cl)o1)C(=O)Nc1ccccc1C(=O)O`, the survival is 37% (active).

On to `O=C(Nc1ccccc1)N(Cc1ccc(F)cc1)c1ccccn1`, for which the survival is 56%.

For the compound `Cc1ccc(C)c(S(=O)(=O)Nc2ccc3c(c2)CCCN3C(=O)c2cccs2)c1`, the survival is 47% (active).

Take `CCOc1ccccc1N(C)C(=O)c1cc2c(s1)-c1ccccc1OC2`: the survival is -2% (active).

Regarding `COC(=O)/C(C#N)=C/c1ccc(-c2ccccc2)o1`, the survival is 75%.

Regarding `O=C(Nc1ccc2nc(SCCOc3ccccc3Cl)sc2c1)c1ccc2c(c1)OCO2`, the survival was 68%.

On to `Cc1ccc(C)c(-c2nc(Cn3c(=O)cc(-c4ccccc4)c4c(C)nn(C)c43)c(C)o2)c1`, for which the survival is 130%.

As for `CCn1c(=O)c2sccc2n2c(CCC(=O)Nc3ccc(OC)c(Cl)c3)nnc12`, the survival was 89%.

As to `Cc1ccc(-c2noc(CNS(=O)(=O)c3ccc(F)cc3)n2)cc1`, the survival was 81%.

Consider `COc1cc2c(cc1NC(=O)COc1ccc(Br)cc1C)oc1ccccc12`, for which the survival was 119%.

`CCCCCOc1ccccc1Cn1c(=O)oc2ccc(C)cc21`: the survival is 5% (active).

`Cc1cccc(N2CCN(C(=O)c3cnn(-c4cccc(Cl)c4C)c3C3CCNCC3)CC2)c1C`: the survival is 80%.

For the compound `Cc1nc2sc(C(=O)Nc3ccc(F)cc3)c(N)c2c(-c2ccc(Br)cc2)c1C(=O)Nc1ccc(Cl)cc1`, the survival was 80%.

Consider `COc1cccc(NC(=O)CCN2CCN(CCO)CC2)c1`, for which the survival is 158%.

As for `COC(=O)c1cc(Nc2nc3ccccc3nc2NS(=O)(=O)c2ccc(C)cc2)ccc1Cl`, the survival was 29% (active).

For the compound `Cc1nn(C(C)C(=O)Nc2ccccc2C(F)(F)F)c(=O)c2c1sc1ccccc12` (centres undefined), the survival is 107%.

On to `CCn1c(SC)nnc1C1CCCN1CC(=O)N1CCN(Cc2ccc3c(c2)OCO3)CC1` (centres undefined), for which the survival was 79%.

`O=C(Nc1cccc(F)c1)c1ccc(-c2ccccc2)s1`: the survival is 82%.

On to `COc1ccc(NC(=O)Cn2nnc(C(=O)NCc3ccc4c(c3)OCO4)c2N)cc1`, for which the survival is 76%.

`Cc1cn2c(=O)c(S(=O)(=O)NCc3ccccc3Cl)c(C)nc2s1`: the survival is 66%.

For the compound `Fc1cccc(CSc2nc(NCCc3ccccc3)c3ccccc3n2)c1`, the survival was 20% (active).

For the compound `Cc1c(Cl)ccc2sc(N3CCN(C(=O)c4ccco4)CC3)nc12`, the survival was 69%.

For the compound `COC(=O)c1ccc(Cl)cc1NC(=O)N1CC2CCCN2c2ccccc21` (centres undefined), the survival is 71%.

For the compound `Cc1csc2nc(COC(=O)c3cccc(NC(=O)c4cccc(Cl)c4)c3)cc(=O)n12`, the survival was 17% (active).

As for `O=C(Cn1nc(Cc2ccncc2)c2ccccc2c1=O)Nc1cccc(C(F)(F)F)c1`, the survival is 71%.

Consider `Cn1cnc2c(=O)oc3ccc(S(=O)(=O)N4CCN(c5ccccc5)CC4)cc3c21`, for which the survival was 77%.

`CCOC(=O)c1c(Nc2ccc(OCC)cc2)nnc(-c2ccccc2)c1-c1ccccc1`: the survival is -2% (active).

Turning to `CSc1nc(-c2ccc(Cl)cc2)nn1C(C)=O`, the survival was 57%.

On to `CC(C)CSc1oc(-c2ccco2)nc1S(=O)(=O)c1ccc(Br)cc1`, for which the survival was 33% (active).

With `Cc1ccc(C(=O)NCCSc2c(C)[nH]c3ccccc23)cc1C`, the survival is 55%.

Consider `CCC(c1nnnn1CCc1ccccc1)N(Cc1ccco1)Cc1cc2cc(C)ccc2[nH]c1=O` (centres undefined), for which the survival is 62%.

`Cc1ccc(CN2C(=O)C(O)(c3c(C)[nH]c4ccccc34)c3ccccc32)cc1` (centres undefined): the survival is 101%.

On to `CCN1CCN(C(=O)c2ccc(S(=O)(=O)N(CC)CC)cc2)CC1`, for which the survival is 85%.

For the compound `Cc1ccc(NC(=O)CCn2c(=O)c3cccn3c3ccccc32)c(Cl)c1`, the survival is 57%.

Consider `CCOc1ccc(-c2cn3c(n2)sc2cc(C(=O)NCCCN(CC)CC)ccc23)cc1`, for which the survival was 15% (active).

As to `O=C(CSCc1cc(=O)c2cc(F)ccc2[nH]1)Nc1ccccc1Cl`, the survival was 94%.

With `CCOC(=O)c1c(C)oc2ccc(N(C(=O)c3ccncc3)S(=O)(=O)c3ccc(F)cc3)cc12`, the survival is 28% (active).

With `Cc1cc(C)cc(NC(=O)Cn2c(=O)n(CC(=O)NCCc3ccccc3)c(=O)c3ccccc32)c1`, the survival was 62%.

With `Cn1c(=O)c2c(nc(Oc3ccccc3)n2Cc2c(Cl)cccc2Cl)n(C)c1=O`, the survival is 84%.

Consider `CCc1cccc(NC(=O)c2c(C)oc3nc(C)nc(N4CCCC4)c23)c1`, for which the survival was 103%.

In the case of `CCOC(=O)CN(Cc1ccccc1)C(C(=O)NC1CCCCC1)c1ccc(C)cc1` (centres undefined), the survival is -3% (active).

With `O=C(Nc1ccc(O)c(-c2nc3ccccc3o2)c1)c1ccc(-c2cccc(Cl)c2)o1`, the survival is 49%.

For the compound `CCc1ccccc1N1C(=O)CC(N2CCc3ccccc32)C1=O` (centres undefined), the survival was 102%.

For the compound `CC1CCC(Nc2ncnc3onc(-c4ccc(F)cc4)c23)CC1` (centres undefined), the survival was 82%.
